According to the supplement of paper PMC6555819:

The sequences below were run on LXRa:RXRa (NR concentration 270 nM, RXRa partner concentration 90 nM) (assay: PBM binding z-score (relative to random genomic background probes); higher = stronger binding; sequences stand for … in GC…GCGATTGACAGCGTAGAATGAAGG).
Outline: (§1)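 Regression normalization was applied to scanned fluorescence from custom Agilent 4×180K protein-binding microarrays. Before scanning, arrays were incubated 1 h with ligand-free nuclear receptor dimers, and binding was detected with antibodies against each partner (one per run). Binding z-scores use the random background probes as reference.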

Sequence | PBM binding z-score
TATGCTAGGTCAGTTGGTCAGCTAACGAGCTGCC | 1.92
AGATCGAGGGCACGCTGAGTTGATAGCAGAGTAG | 0.579
TCTTGTAGATCAAGCGGGTTAAGAAAGCCTGAGT | 0.0631
ATATGTAGGTTATATCCGGGTCATTCAGGCTATG | 4.34
CTACCAAGGGGAACAAGGTCGTTGATTACTATTC | 0.398
ACTAGCAGGCCAAGGTTCACTCAAGATTAGTCCG | 1.16
CGAACTAGGTCATTGACAGGACCGTGAATAGTAA | 2.36
CATACTGGGCCATTCAGAGGTCATTGATCATATG | 4.44
ACTAGCGGGCCAAGTTTGGGTCACTCAAACAAAG | -0.183
CAAACTAGGTCACGAAAGGCCAAAGTCGAATGAC | 6.02
AATCAAAGTTCAGGACGAGGTAACGTAAAGCACG | 4.39
TAGCCCAGGTCATTGGGCCAGTATAGTACGCATC | 3.77
GCATATAGGTACTACAAGGTGAAAGTCCGATTGT | -0.132
CATACAGGGTCAGCTAGGCCAGAATAGGGACGGC | 3.22
ATCTCTAGGTAACAAGATCAGTGAAAGAGAGGAC | 0.168
ATCTCTAGGTATCCAAGTTCAGTGAATGCCGAAC | 0.879
GCAGAAAGGTGAAACGCAGGTAACTCAGGGTGGC | 1.62

Each sequence was assayed on LXRa homodimer (NR concentration 270 nM) in the same assay as above.
Outline: as §1

Sequence | PBM binding z-score
ATATGTAGGTTACATCCGGGTCATTTAGGCTATG | 1.8
CGTAGCAGGCCAGGGTCACTCAAGCATTTCGCTT | -0.329
CCAGACAGGTGAGAAAGTAACTCAGCCTCGATTA | 0.0347
ACTATTAGTTGACTTAGAGCAACCGATACGACGC | -0.0686
GGAACGAGGGCAAGTTGATATCAGAGTTTGATGG | -0.105
ACTATTAGCTGACTTAGGGCAACCGATACGACGC | 0.194
TAGCCTAGGTCATTGGGCCAGCATAGTACGCATC | 0.466
CCTATTAGTTGCCCATAAGGGCAACCGAAGCTCG | 0.425
GCTGCTAGGTCAGGTTGGTTAGCTAACGGGTACG | -0.475
TTACCAAGGTAAGCTGAGGTCGTTGATCCAACTC | -0.287
TCTGCTAGGTCATTTGGTCAGCTAACGAGCTGCC | 1.04
TAGCCTAGGTCATTCAGAGGCCAGTATAGAAAGC | 0.829
CTCGAAAGGTCGGTTTAGGTGAGTATACGGATAA | -0.093
ACTATTAATTGACTTAGGGCAACCGATACGACGC | 1.02
CGCACTAGGTCAGAACAGGACAGTGAAGGATGAT | -0.057
CCTTACGCGTCACTCCAGGTTATAGCATCGGAGT | 1.55
GCTATTCGTTGAAAGGGCAACCGAATGATTCTCG | 0.342
TCGAGTAGGCTACCAATGGGGCATTCAGCTTTCT | -1.06
GATACAGGATCAAGGCCAGAGTACGCGTATTGAT | -0.269
GCTGCTAGCTCAGGTTGGTCAGCTAACGGGTACG | -0.914

Sequence | PBM binding z-score
TCATATAGGTAACGGTGAAAGTCGAACGATATGA | -0.274
TCAGACAGGTGAAGGTAAGTCAGGTACGCAGTCG | -0.273
TATGCTAGGTCAGTTGGTCAGCTAACGAGCTGCC | 0.835
AGATCGAGGGCACGCTGAGTTGATAGCAGAGTAG | -0.704
TCTTGTAGATCAAGCGGGTTAAGAAAGCCTGAGT | -0.461
ATATGTAGGTTATATCCGGGTCATTCAGGCTATG | 3.29
CTACCAAGGGGAACAAGGTCGTTGATTACTATTC | 0.166
ACTAGCAGGCCAAGGTTCACTCAAGATTAGTCCG | 0.631
CGAACTAGGTCATTGACAGGACCGTGAATAGTAA | 0.141
CATACTGGGCCATTCAGAGGTCATTGATCATATG | 6.31
ACTAGCGGGCCAAGTTTGGGTCACTCAAACAAAG | -0.598
CAAACTAGGTCACGAAAGGCCAAAGTCGAATGAC | 1.03
AATCAAAGTTCAGGACGAGGTAACGTAAAGCACG | 2.25
TAGCCCAGGTCATTGGGCCAGTATAGTACGCATC | 0.677
GCATATAGGTACTACAAGGTGAAAGTCCGATTGT | -0.343
CATACAGGGTCAGCTAGGCCAGAATAGGGACGGC | -0.0324
ATCTCTAGGTAACAAGATCAGTGAAAGAGAGGAC | 0.348
ATCTCTAGGTATCCAAGTTCAGTGAATGCCGAAC | 2
GCAGAAAGGTGAAACGCAGGTAACTCAGGGTGGC | -0.633

Each sequence was assayed on LXRb:RXRa (NR concentration 270 nM, RXRa partner concentration 90 nM) in the same assay as above.
Outline: as §1

Sequence | PBM binding z-score
ATATGTAGGTTACATCCGGGTCATTTAGGCTATG | 3.3
CGTAGCAGGCCAGGGTCACTCAAGCATTTCGCTT | 2.14
CCAGACAGGTGAGAAAGTAACTCAGCCTCGATTA | 0.0309
ACTATTAGTTGACTTAGAGCAACCGATACGACGC | 0.0226
GGAACGAGGGCAAGTTGATATCAGAGTTTGATGG | 0.453
ACTATTAGCTGACTTAGGGCAACCGATACGACGC | -0.149
TAGCCTAGGTCATTGGGCCAGCATAGTACGCATC | 1.87
CCTATTAGTTGCCCATAAGGGCAACCGAAGCTCG | 0.645
GCTGCTAGGTCAGGTTGGTTAGCTAACGGGTACG | 0.322
TTACCAAGGTAAGCTGAGGTCGTTGATCCAACTC | 0.881
TCTGCTAGGTCATTTGGTCAGCTAACGAGCTGCC | 2.03
TAGCCTAGGTCATTCAGAGGCCAGTATAGAAAGC | 2.82
CTCGAAAGGTCGGTTTAGGTGAGTATACGGATAA | 1.7
ACTATTAATTGACTTAGGGCAACCGATACGACGC | 0.353
CGCACTAGGTCAGAACAGGACAGTGAAGGATGAT | 0.629
CCTTACGCGTCACTCCAGGTTATAGCATCGGAGT | 1.36
GCTATTCGTTGAAAGGGCAACCGAATGATTCTCG | 0.644
TCGAGTAGGCTACCAATGGGGCATTCAGCTTTCT | -0.127
GATACAGGATCAAGGCCAGAGTACGCGTATTGAT | -0.535
GCTGCTAGCTCAGGTTGGTCAGCTAACGGGTACG | -0.935

Sequence | PBM binding z-score
TCATATAGGTAACGGTGAAAGTCGAACGATATGA | 0.302
TCAGACAGGTGAAGGTAAGTCAGGTACGCAGTCG | 0.356
TATGCTAGGTCAGTTGGTCAGCTAACGAGCTGCC | 0.423
AGATCGAGGGCACGCTGAGTTGATAGCAGAGTAG | 0.248
TCTTGTAGATCAAGCGGGTTAAGAAAGCCTGAGT | 0.225
ATATGTAGGTTATATCCGGGTCATTCAGGCTATG | 2.93
CTACCAAGGGGAACAAGGTCGTTGATTACTATTC | 1.28
ACTAGCAGGCCAAGGTTCACTCAAGATTAGTCCG | 1.04
CGAACTAGGTCATTGACAGGACCGTGAATAGTAA | 1.66
CATACTGGGCCATTCAGAGGTCATTGATCATATG | 3.86
ACTAGCGGGCCAAGTTTGGGTCACTCAAACAAAG | 0.723
CAAACTAGGTCACGAAAGGCCAAAGTCGAATGAC | 4.03
AATCAAAGTTCAGGACGAGGTAACGTAAAGCACG | 2.03
TAGCCCAGGTCATTGGGCCAGTATAGTACGCATC | 2.25
GCATATAGGTACTACAAGGTGAAAGTCCGATTGT | 0.0572
CATACAGGGTCAGCTAGGCCAGAATAGGGACGGC | 2.38
ATCTCTAGGTAACAAGATCAGTGAAAGAGAGGAC | 0.0382
ATCTCTAGGTATCCAAGTTCAGTGAATGCCGAAC | 0.57
GCAGAAAGGTGAAACGCAGGTAACTCAGGGTGGC | 0.912
